# From PubChem BioAssay (NCI)
# The panel holds about 83,000 compounds, 20% with a hit somewhere; the sample as a whole holds those more often.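 Percent growth is the endpoint: 0 to 100 indicates growth inhibition (40 means 60% inhibition), 0 means no net growth, and negative values indicate cell death.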 Unmarked numbers belong to inactive results. Activity calls are given as the source filed them. How the source made its calls: active means growth percent below 10; inactive means the rest.
# Tested on: MDA-MB-468 breast
# Assay: NCI-60 one-dose screen, 48 h (100 = growth as untreated, 0 = no growth, -100 = all killed)
# Conditions: 10 µM unless noted
row,SMILES,growth
1,COC(=S)SCN(CSC(=S)OC)c1ccc(Cl)cc1,95.1%
2,COc1ccc(-c2cc(C(=O)Nc3ccc(C)cc3)nc3[nH]c(=O)sc23)cc1,66.6%
3,COc1cccc(CNc2c3ccccc3nc3ccccc23)c1,13.6%
4,COc1cc(C2NC(c3ccc(Cl)cc3)C(C)C(=NC(=O)c3cnccn3)C2C)cc(OC)c1OC (stereo not given),91.6%
5,Cn1cc(-c2csc(-c3cn(CCNC(=O)OC(C)(C)C)c4ccccc34)n2)c2cccnc21,23.4%
6,CCc1cc2c(cc1N1CCC(N3CCOCC3)CC1)C(C)(C)c1[nH]c3cc(C#N)ccc3c1C2=O,-38.2% (active)
7,O=C(O)C(c1ccccc1)N1C(=O)CSC1=S (stereo not given),101%
8,C#CCOc1cccc(Nc2ncnc3c2ncn3C2CCN(C(=O)CCl)C2)c1 (stereo not given),-65.7% (active)
9,O=C(/C=C(/C=C/c1ccc2[nH]ccc2c1)OB(F)F)/C=C/c1ccc2[nH]ccc2c1,-57% (active)
10,CCOC(=O)C1=C(Nc2ccc(Br)cc2)C(=O)N(CC)C1,101%
11,CNC(=O)c1ccc(Nc2ncc(C(F)(F)F)c(NCc3nccnc3N(C)S(C)(=O)=O)n2)cc1,-50.1% (active)
12,O=C(CSc1ccc(Cl)cc1)Nc1ccc(-c2nc3ccccc3s2)c(Cl)c1,52.1%
13,Cc1ccc(C(=O)Nc2ccc(CN3CCN(C)CC3)c(C(F)(F)F)c2)cc1C#Cc1cnc(N)cc1C#N,-63.8% (active)
14,N#CCCN1C/C(=C/c2ccccc2)C(=O)/C(=C/c2ccccc2)C1,11.7%
15,CCN(CC)C(=S)SCCO,94.6%
16,O=C(/C=C/c1c[nH]c2ccccc12)c1ccc(O)c(CN2CCN(c3ccc(F)cc3)CC2)c1,97.4%
17,CCc1nc2c(=O)[nH]cnc2o1,90.8%
18,CCCNC(=O)c1cn2ncnc(Nc3cc(C(=O)NC4CC4)ccc3C)c2c1C,73%
19,COc1cccc(CC(C)=C(c2ccc(OCCCN(C)C)cc2)c2ccc(OCCCN(C)C)cc2)c1,-83.4% (active)
20,COC(=O)c1ccc(Cn2ccc(=O)[nH]c2=O)cc1,104%

row,SMILES,growth
1,COc1cccc(-c2[nH]c(=S)ncc2C(=O)c2ccccc2)c1,59.4%
2,O=C(O)C(=Cc1c2ccccc2cc2ccccc12)C(=O)O,116%
3,CCN(c1ccc(Cl)cc1)c1nc(-c2ccc([N+](=O)[O-])cc2)cs1,83.8%
4,Oc1ccccc1C=NCC1CCC(CN=Cc2ccccc2O)CC1 (stereo not given),74.4%
5,CSCc1ncc(-c2ccc(C(F)(F)F)cc2)c(NC2CCCCCC2)n1,85.7% [25 µM]
6,N[C@@H](Cc1cn(-c2ccnc3ccccc23)nn1)C(=O)O,108%
7,Cc1cc(C)cc(Nc2cc(C)nc3nc(C(F)(F)F)nn23)c1,25.5%
8,O=C(Nc1ccc(OCc2nnc(-c3ccccc3)o2)c(F)c1)Nc1ccc(Cl)c(Cl)c1,26.3%
9,CC(C)C1=NOC(=O)C1=Cc1cn(-c2ccccc2)nc1-c1cccc([N+](=O)[O-])c1,86.6%
10,O=c1[nH]ccc2nc(N3CCC(O)CC3)nc(Nc3ccc(N4CCOCC4)cc3)c12,159%
11,COc1cc2nc(Cl)nc(Nc3cccc(C4=Nc5c(N)nc(N)nc5NC(c5ccc(Br)cc5)C4)c3)c2cc1OC (stereo not given),90.3%
12,Nc1ccccc1NC(=O)c1ccc(CSc2nc(N3CCOCC3)c3cccn3n2)cc1,-11.1% (active)
13,COc1cc(C(=O)n2nc(N3CCN(C)CC3)c3cc(N)ccc32)cc(OC)c1OC,0.604% (active)
14,CC(C)=CCc1cc(O)c(O)c2oc3cc(O)cc(O)c3c(=O)c12,123%
15,CC(C)(C)OC(=O)N1C(=O)c2c(c3c4ccccc4[nH]c3c3ccc4ccccc4c23)C1=O,75.6%
16,COc1cccc(/C(C)=N/NC(=O)CSc2nc3ccccc3c(=O)n2CCc2ccc(S(N)(=O)=O)cc2)c1,35.3%
17,O=CNc1cc(Cl)cc(Cl)c1,103%
18,CCOC(=O)c1cnn2c(-c3ccc(Cl)cc3)nc(NCc3ccccc3)nc12,84.8%
19,C=CC(=O)Nc1cccc(C)c1Nc1cc(-c2cccnc2Cc2c(C)c(OC)cc(OC)c2C)ncn1,19.5%
20,CNc1nc(NC)c2cn[nH]c2n1,94.8%
